# Rows were chosen to be rich in hits. Some 6.7% of all compounds tested hit in one or more screens of this group.
# Autofluor counter: counter-screen for toxin protease inhibitors: compound fluorescence; compound autofluorescence counterscreen, microsphere flow cytometry; hits give high values; fluorescence intensity (test concentration not listed); hit rate 3.1% among 360,000; AID 624483; in the data active = fluorescence intensity above about 16000; inconclusive = no clear call, values can overlap the other calls
# BoNT-F LC inh: BoNT/F light chain protease inhibitors, primary screen, biochemical, flow cytometry, MLPCN library. Multiplex microsphere protease cleavage assay. inhibition, % at 10 µM. hit rate 0.22% among 360,000. AID 588497, 2011; in the data active = inhibition above about 35%, passing the limit was not always enough; inconclusive = no clear call, values can overlap the other calls; also: plate controls were buffer without enzyme for full effect and enzyme alone for no effect
# Mtb FBA inh: Mtb FBA enzyme inhibitors, primary screen, biochemical, fluorescence, strain H37Rv | Fructose-bisphosphate aldolase (Mycobacterium tuberculosis (strain ATCC 25618 / H37Rv)), … | purified M. tuberculosis FBA, fluorescence read-out | inhibition, % at 1 µM | hit rate 2.3% among 360,000 | AID 588726, 2011; in the data active = inhibition above about 27%;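 also: 0% = vehicle and 100% = reference inhibitor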
# BoNT-A LC inh2: BoNT/A light chain protease inhibitors, primary screen, biochemical, flow cytometry, MLPCN library; Botulinum neurotoxin type A light chain protease (Clostridium botulinum A str. ATCC 3502); multiplex microsphere protease substrate cleavage; inhibition, % at 10 µM; hit rate 0.17% among 360,000; AID 588499, 2011; also: plate controls were buffer without enzyme for full effect and enzyme alone for no effect
# Anthrax LF prot: Bacillus anthracis LF protease inhibitors, primary screen, biochemical, multiplex microsphere, MLPCN library | multiplex microsphere protease cleavage assay | hit rate 0.12% among 360,000 | inhibition, % at 10 µM | AID 588501, 2011 | Lethal factor (Bacillus anthracis), P15917; also: plate controls were buffer without enzyme for full effect and enzyme alone for no effect
# GDH-TPI inh: GDH-TPI coupling enzyme inhibitors, primary screen, artefact control for M. tuberculosis FBA inhibitor project, biochemical, absorbance, full deck. hit rate 1.2% among 360,000. GDH-TPI coupled enzyme counterscreen, NADH absorbance. inhibition, % at 4.8 µM; in the data active = inhibition above about 30%;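 also: 0% = DMSO wells and 100% = wells lacking the enzyme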
# The depositor's hits bear a star; ? = inconclusive; . = no result shown; + = active, no number. Rule as the data show it, unless noted: active = inhibition above about 30%; inconclusive = no clear call, values can overlap the other calls; inactive = below that.
SMILES,Autofluor counter,BoNT-F LC inh,Mtb FBA inh,BoNT-A LC inh2,Anthrax LF prot,GDH-TPI inh
O=S(=O)(c1ccc(-c2nnc(SCc3ccccc3)o2)cc1)N1CCCC1,19388*,3.0,2.8,?,1.7,0.0
CCN(C(=O)COC(=O)/C=C/c1ccc(Cl)c(Cl)c1)c1c(N)n(Cc2ccccc2)c(=O)[nH]c1=O,3454,-4.2,1.4,-0.5,8.8,-2.1
CCOC(=O)c1c(/N=C/c2c(O)n(-c3cccc(C)c3)c(=O)[nH]c2=O)sc2c1CCCC2,2500,-1.3,3.6,-0.1,-1.0,1.1
COC(=O)c1sccc1NC(=S)Nc1ccc(OC)cc1,3298,-5.1,-1.2,-0.5,-7.5,6.2
Cc1ccc(S(=O)(=O)N2CCC(C(=O)NCCN3CCCCCC3)CC2)cc1,18618*,-16.1,3.2,?,-2.1,3.0
Cc1nn(C(=O)C(C)N2C(=O)c3ccccc3C2=O)c(C)c1Br (stereo not drawn),3073,-5.6,-6.4,-0.1,-1.1,1.4
O=C(O)c1cc(NN=C2CCN(Cc3ccccc3)CC2)ccc1Cl,6123,41.8*,0.8,6.6,-5.3,3.4
O=S(=O)(c1ccccc1)N1CCSC1c1ccco1 (stereo not drawn),2238,13.8,-0.7,0.6,1.0,-6.0
COC(=O)C1=C(C)N(CCc2c[nH]c3ccccc23)C(=O)C1,5970,-5.8,8.9,-1.7,-7.1,-0.9
O=C(CCS(=O)(=O)c1ccc(Br)cc1)N1CCN(c2ccc(Cl)cc2)CC1,20319*,-1.0,1.4,0.4,-1.4,-1.2
COc1ccccc1Oc1ccc(S(=O)(=O)NCc2ccccn2)cc1,23518*,1.0,-1.0,-0.8,0.9,11.2
CC(=O)Nc1ccc2nc(NC(=O)COc3ccc([N+](=O)[O-])cc3)sc2c1,3330,-9.9,1.8,-1.3,-8.2,7.3
Cc1cccc(NC(=O)c2sc(NC(=O)c3ccco3)c(C#N)c2C)c1C,6938,-4.3,2.7,0.7,-1.1,35.5*
Cc1cc(=O)oc2cc(O)c(N=Nc3ccccc3)cc12,4741,-7.2,3.2,-1.1,-7.2,15.9
CCOC(=O)CCCCC(=O)c1[nH]c(=O)[nH]c1C[n+]1ccc(C)cc1,4458,-1.6,4.0,0.4,-2.6,3.5
O=[N+]([O-])c1cccnc1N1CCCCC1,22095*,-0.1,-0.7,0.8,-1.4,10.7
Nc1nc(NCCO)nc(NCC2CCCO2)c1[N+](=O)[O-] (stereo not drawn),7115,3.6,-1.0,0.6,1.5,37.4*
CCOc1cc2c(cc1OCC)-n1cccc1C(c1ccc(OC)c(O)c1)NC2 (stereo not drawn),3332,-21.1,0.3,1.8,1.6,3.8
COc1ccc(-n2c(SCC(=O)Nc3nc(C)cs3)nnc2-c2ccoc2C)cc1,3769,-7.0,0.9,-0.1,0.8,-3.4
Cc1ccc(NC(=O)NC2OC(=O)c3ccccc32)cc1 (stereo not drawn),4095,5.1,-0.8,0.4,-4.3,8.7
Clc1ccccc1-c1nnc2sc(-c3ccco3)nn12,23775*,-2.5,0.9,-2.0,0.7,-2.9
CCCCNc1c(-c2ccc(SC(C)CC)cc2)nc2cnccn12 (stereo not drawn),3627,-6.9,39.9*,-0.4,-11.1,19.4
COc1cc(OCc2ccccc2)c(C(=O)/C=C/c2ccc3c(c2)OCO3)c(OC)c1OC,.,.,1.6,.,.,50.3*
COc1ccc(-c2cc(OC)c3ccccc3n2)cc1,10943,-0.9,22.8,0.9,-0.6,9.3
CC(=O)NCC(=O)NC(C(=O)Nc1ccc2c(c1)OCCO2)c1ccc(C)cc1 (stereo not drawn),3889,-9.6,5.7,0.4,1.5,-12.4
SMILES,Autofluor counter,BoNT-F LC inh,Mtb FBA inh,BoNT-A LC inh2,Anthrax LF prot,GDH-TPI inh
CCCSc1nc2sc3c(c2c(=O)[nH]1)CCN(Cc1ccccc1)C3,8728,?,85.8*,32.3*,24.3,7.8
CC1=C(C(=O)OCC2CCCO2)C(c2cccc(C(F)(F)F)c2)C2=C(CC(c3ccco3)CC2=O)N1 (stereo not drawn),21820*,-9.9,20.6,-7.0,-3.9,-12.2
CCOc1ccccc1NC(=O)CN1c2cccc3cccc(c23)S1(=O)=O,8669,-1.4,3.4,-0.3,-4.2,4.9
CC1CN(C(=O)c2ccc(C(=O)c3ccccc3)cc2)CC(C)O1 (stereo not drawn),7559,-16.5,2.3,0.0,-3.6,4.9
O=C(NC1CCCCC1)n1c(=O)oc2ccccc21,23174*,0.0,-4.2,-0.5,0.5,-10.8
COc1ccc(OC)c(C=Nc2ccccc2-c2nc3ccccc3[nH]2)c1,1954,-11.6,+,0.0,-3.1,16.9
CN(CCc1ccccc1)C(=O)c1ccc(NC(=O)Cc2ccc(NC(=O)C3CCCN(C(=O)C4CC4)C3)cc2)cc1 (stereo not drawn),3396,-2.2,0.1,0.0,-3.1,-8.2
COCCCNC(=O)CSc1nc2ccccc2c(=O)n1CCCC(=O)NCC1CCCO1 (stereo not drawn),22765*,-1.1,0.4,?,-2.9,-2.4
COc1ccc(NC(=O)c2oc3ccccc3c2NC(=O)c2ccco2)cc1,21689*,-8.5,1.9,-5.2,-0.5,26.6
O=C(CCl)Nc1cc(SCC(O)CO)cc([N+](=O)[O-])c1 (stereo not drawn),2016,-6.7,-1.2,-0.8,-1.1,1.0
O=C(c1cccs1)N1C[C@@H](n2cc(-c3ccc(F)cc3)nn2)[C@H](O)C[C@@H]1c1ccc(Cl)cc1,3643,3.8,1.1,0.4,8.9,15.6
COc1ccc(Cc2nc(-c3ccc(-n4cccc4)cc3)no2)cc1,6133,-10.1,0.1,-0.5,-6.5,3.0
CCCn1c(=S)[nH]c2cc(C(=O)N3CCc4ccccc43)ccc2c1=O,21147*,-2.8,0.2,-1.8,-1.4,12.1
CCn1c(=NC(=O)c2ccc(N3C(=O)CCC3=O)cc2)sc2c(OC)ccc(OC)c21,6245,-10.8,1.4,-0.4,3.7,36.5*
CN1CC(=O)N(CC(=O)NCCc2ccc(F)cc2)c2ccccc2C1=O,4605,6.9,-11.1,-0.3,-0.2,-6.2
CCOc1c2ccc(C(=O)NCc3ccco3)cc2nn1CC,3843,-7.3,38.7*,-0.4,1.9,6.9
Cc1cc(=O)n2ccccc2c1C#N,22057*,4.4,+,?,1.1,24.9
CCOC(=O)C(/C=C(\C#N)C(=O)OCC)=C(/N)N1CCN(c2ccc(Cl)cc2)CC1,.,.,-1.1,.,.,58.5*
Cc1cc2nc(SCC(=O)Nc3nonc3C)c3c(c2cc1C)CCCC3,22694*,3.3,-5.3,?,-0.4,-2.8
COc1ccc(CNC(=O)CSc2ncn[nH]2)cc1OC,4361,-3.2,4.5,0.3,-0.5,1.5
O=C(Cc1ccccc1)c1ccc(N2CCOCC2)cc1,4126,6.5,6.2,0.2,8.1,37.1*
Cc1cc(Cl)cc(Br)c1OCCCN1C(=O)NC(C)(C)C1=O,20662*,7.1,-0.3,4.3,0.9,1.8
CCCn1c(O)c(N=NC(=O)CNC(=O)Cc2ccc(OC)cc2)c2ccccc21,4202,-8.0,0.3,1.2,-4.5,20.7

# Screening data deposited in PubChem BioAssay by several laboratories.
